The results in this text go back to PubChem BioAssay.

Structures are written as SMILES. Calls of active or inactive are those of the source.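 The calls were made as follows: active = compound raising the membrane signal above positive-control mean plus 3 SD in both repeats, and a primary screen hit; inactive = the rest.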

For this experiment, the target named is Short transient receptor potential channel 6 (Mus musculus) (UniProt Q61143). Put plainly: TRPC6 potentiation by TRPC4 potentiator hits, confirmation, selectivity assay for TRPC4 potentiator project, HEK293 cells, membrane potential dye, duplicate (AID 434952). To be noted: HEK293 TRPC6, membrane potential dye fluorescence, at 10 µM; maximal acetylcholine added after compound unless noted.
Short transient receptor potential channel 6 (Mus musculus), sequence (Q61143 whole entry, looked up): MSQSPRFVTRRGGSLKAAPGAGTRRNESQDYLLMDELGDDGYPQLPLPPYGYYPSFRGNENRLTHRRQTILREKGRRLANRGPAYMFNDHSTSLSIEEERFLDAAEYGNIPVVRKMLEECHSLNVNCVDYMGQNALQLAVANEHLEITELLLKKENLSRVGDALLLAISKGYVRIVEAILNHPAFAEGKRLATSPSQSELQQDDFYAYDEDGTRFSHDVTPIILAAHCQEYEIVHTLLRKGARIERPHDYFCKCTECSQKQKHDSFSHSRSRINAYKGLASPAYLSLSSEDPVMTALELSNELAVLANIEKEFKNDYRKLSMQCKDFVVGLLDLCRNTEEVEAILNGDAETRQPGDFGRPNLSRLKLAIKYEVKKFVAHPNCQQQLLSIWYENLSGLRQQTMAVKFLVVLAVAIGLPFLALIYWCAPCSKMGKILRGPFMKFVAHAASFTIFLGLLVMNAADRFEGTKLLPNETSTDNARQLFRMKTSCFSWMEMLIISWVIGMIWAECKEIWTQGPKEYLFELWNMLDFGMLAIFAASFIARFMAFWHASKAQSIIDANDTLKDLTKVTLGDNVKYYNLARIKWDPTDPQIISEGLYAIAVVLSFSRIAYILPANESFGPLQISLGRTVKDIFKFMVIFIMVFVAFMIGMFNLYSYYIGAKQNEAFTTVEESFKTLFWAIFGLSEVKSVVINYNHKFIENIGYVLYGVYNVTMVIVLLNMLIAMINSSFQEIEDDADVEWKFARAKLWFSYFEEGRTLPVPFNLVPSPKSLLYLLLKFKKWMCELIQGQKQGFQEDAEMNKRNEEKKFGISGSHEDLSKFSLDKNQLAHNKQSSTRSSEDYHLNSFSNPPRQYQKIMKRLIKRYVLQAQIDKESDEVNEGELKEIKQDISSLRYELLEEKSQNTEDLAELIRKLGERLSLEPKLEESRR
As for `Clc1ccc(OCC#CCN2CCCC2)cc1`, the result was inactive.
With `CN(CCOc1ccc(C=C2C(=O)NC(=O)NC2=O)cc1)c1ccccn1` the entry was “inactive [setting not given]”; with `CCN1CC2C3CCC(C)(O3)C2C1` (stereo unspecified), “inactive”; with `CC(C)CNc1c2c(nc3ccccc13)CCC2`, “inactive”.
Regarding `COC(=O)C1=C(c2cc3ccccc3s2)C[C@@H]2CC[C@H]1N2C(=O)NCCO`, the result was inactive.
In the case of `Cc1ccc(-c2cc(-c3ccccc3)cc(-c3ccccc3)[n+]2-c2ccccc2)cc1`, the result was inactive.
With `Nc1ccccc1-[n+]1c(-c2ccccc2)cc(-c2ccccc2)cc1-c1ccccc1` the entry was “inactive”; with `Clc1ccc2c(c1)C(c1ccccc1Cl)=NCc1nnc(N3CCN(CCOc4ccccc4)CC3)n1-2`, “inactive”; with `Cc1ccccc1CN1CCNCC1`, “inactive [setting not given]”.
In the case of `CN1CCN(Cc2cc(=O)n3ccsc3n2)CC1`, the outcome was inactive.
Then `CCC1=Nc2cc(C(=O)N3CCC4(CC3)OCCO4)ccc2Sc2ccc(Br)cc21`, with “inactive [setting not given]”.
Then `CCCCN1C(=O)NC(=O)C2(Cc3c(nc4c(C)cccn4c3=O)N3CCc4ccccc4C32)C1=O` (stereo unspecified), with “inactive [setting not given]”; and `C=CCOC(=O)C1=C(C)OC(N)=C(C#N)[C@@]12C(=O)N(CC(N)=O)c1ccccc12`, with “inactive”.
With `FC(F)(F)c1ccc(CN2CCNCC2)cc1` the entry was “inactive [setting not given]”; with `Clc1ccc(N2CCNCC2)nn1`, “inactive”.
As to `O=[N+]([O-])c1ccc(N2CCNCC2)cc1N1CCCCCC1`, the outcome was inactive.
As for `C#CCN1C(=O)C2(C(C#N)=C(N)OC(C)=C2C(=O)OCc2ccccc2)c2ccccc21` (stereo unspecified), the outcome was inactive.
In the case of `Cc1ccc(-c2nc(N(C)C3CCN(C)CC3)c3ccccc3n2)cc1`, the result was inactive.
Take `c1ccc2nc(OCCN3CC3)ccc2c1`: the outcome was inactive.
Consider `Cc1cc(OC(C)C(=O)NCc2ccncc2)c2c3c(c(=O)oc2c1)CCCC3` (stereo unspecified), for which the result was inactive.
Regarding `CCNCCNc1ccc([N+](=O)[O-])c2cccnc12`, the result was inactive.
Regarding `CN(C)CCn1cnc2ccccc21`, the outcome was inactive.
As to `COC(=O)C(O)(c1ccc(NC(=S)NC(=O)c2ccc(Cl)cc2Cl)c(C)c1)C(F)(F)F` (stereo unspecified), the outcome was inactive.
With `COc1ccc(C(=O)C2CN(C)CC2c2ccc(Cl)cc2)cc1` (stereo unspecified), the result was inactive.
Turning to `CC(Cc1ccccc1)NCC(=O)Nc1cc(N(C)C)nc2ccccc12` (stereo unspecified), the result was inactive.
Then `Nc1c([N+](=O)[O-])cc(F)c(N2CCNCC2)c1Br`, with “inactive”.
For `Oc1c(Br)cc(Br)cc1CN1CCN(Cc2ccccc2)CC1`, the outcome was “inactive [setting not given]”.
Then `CCNc1cc(N2CCNCC2)ccc1[N+](=O)[O-]`, with “inactive”; and `CCn1ccnc1CN1CCCC(C(=O)c2cccc(C(F)(F)F)c2)C1` (stereo unspecified), with “inactive”; and `CCc1ccc(OCCCN=C(C)c2c(O)n(C)c(=O)n(C)c2=O)cc1`, with “inactive [setting not given]”.
For the compound `Cc1cccc(N=Cc2c(O)n(-c3ccccc3C)c(=O)[nH]c2=O)c1`, the outcome was “inactive [setting not given]”.
